Consider 11 molecules from ChEMBL document CHEMBL3988442, “University of Dundee, Small-Polar-MMV Screening Library” (2021).

SMILES strings stand for the structures. For some of these results: Entries with a potency or affinity are not part of this list.

Set-up in all cases: scale not given: direction of the effect not stated beside the values
The target in assay [1] is Protein translocase subunit SecA (Escherichia coli (strain K12)) (UniProt P10408). As to the kind of experiment: Assay to Identify E. coli SecA ATPase Inhibitors. Format: functional. Conditions: 30 µM.
The target in assay [2] is T1, Ubiquitin-activating enzyme e1, putative (Leishmania donovani (strain BPK282A1)) (UniProt E9BSI1).
T1 sequence (whole entry): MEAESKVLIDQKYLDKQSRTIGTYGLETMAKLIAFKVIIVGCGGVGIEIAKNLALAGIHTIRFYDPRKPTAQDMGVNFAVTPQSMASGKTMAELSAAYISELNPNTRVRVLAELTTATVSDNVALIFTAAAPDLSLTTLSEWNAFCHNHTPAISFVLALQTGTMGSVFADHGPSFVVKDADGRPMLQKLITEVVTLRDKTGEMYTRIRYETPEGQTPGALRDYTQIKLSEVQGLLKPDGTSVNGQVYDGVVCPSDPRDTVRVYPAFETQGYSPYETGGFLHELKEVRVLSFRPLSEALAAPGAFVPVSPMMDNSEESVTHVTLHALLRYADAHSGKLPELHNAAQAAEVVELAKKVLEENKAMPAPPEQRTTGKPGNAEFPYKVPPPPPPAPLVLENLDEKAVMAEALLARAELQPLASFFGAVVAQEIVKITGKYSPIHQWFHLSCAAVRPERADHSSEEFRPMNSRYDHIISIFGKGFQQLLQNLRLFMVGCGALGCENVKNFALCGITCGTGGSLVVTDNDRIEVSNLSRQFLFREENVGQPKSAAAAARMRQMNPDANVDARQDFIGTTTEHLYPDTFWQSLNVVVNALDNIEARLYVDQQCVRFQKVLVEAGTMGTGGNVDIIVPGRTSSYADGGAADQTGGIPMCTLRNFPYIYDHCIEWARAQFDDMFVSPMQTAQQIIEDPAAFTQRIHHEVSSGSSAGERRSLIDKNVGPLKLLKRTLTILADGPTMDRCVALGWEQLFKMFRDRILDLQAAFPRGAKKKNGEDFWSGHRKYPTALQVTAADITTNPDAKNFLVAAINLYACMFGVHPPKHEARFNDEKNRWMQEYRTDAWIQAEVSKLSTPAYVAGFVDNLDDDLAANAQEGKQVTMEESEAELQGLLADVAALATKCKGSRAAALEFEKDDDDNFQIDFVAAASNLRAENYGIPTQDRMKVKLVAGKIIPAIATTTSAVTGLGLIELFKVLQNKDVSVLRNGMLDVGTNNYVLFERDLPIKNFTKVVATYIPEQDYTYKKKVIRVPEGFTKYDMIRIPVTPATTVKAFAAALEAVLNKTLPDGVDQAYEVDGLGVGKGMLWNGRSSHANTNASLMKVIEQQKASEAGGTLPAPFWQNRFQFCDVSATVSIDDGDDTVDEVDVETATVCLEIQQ
As to the kind of experiment: Leishmania donovani Ubiquitin Activating Enzyme (LdE1). In kind it is functional. The settings on record: 30 µM.

Assay [3] deals with AMP-activated protein kinase, AMPK (Homo sapiens) (UniProt P54646+O43741+P54619+Q9UGJ0+Q9Y478+Q13131+Q9UGI9). Nature of the assay: AMP-dependent Kinase enzyme assay. An in vitro enzyme assay that detects ADP turnover that is directly proportional to AMPK activity. This uses naive AMPK that is activated during the assay with MK-8722. In kind it is functional. The settings on record: 30 µM.

Assay [4] concerns the target Sialic acid-binding Ig-like lectin 9 (Homo sapiens) (UniProt Q9Y336). Nature of the assay: Hs-Siglec9 ALPHAscreen SOP 20170721. Conditions: 10 µM. On the technique in general: Alpha assays give light when donor and acceptor beads are brought close together.
The test system of a further assay is Trypanosoma cruzi. As to the kind of experiment: Trypanosoma cruzi phosphomannomutase and mannose-1-phosphate guanylyltransferase assay. In kind it is functional. Conditions: 10 µM.
The target in assay [5] is T2, Arginase-2, mitochondrial (Homo sapiens) (UniProt P78540).
T2 sequence (whole entry): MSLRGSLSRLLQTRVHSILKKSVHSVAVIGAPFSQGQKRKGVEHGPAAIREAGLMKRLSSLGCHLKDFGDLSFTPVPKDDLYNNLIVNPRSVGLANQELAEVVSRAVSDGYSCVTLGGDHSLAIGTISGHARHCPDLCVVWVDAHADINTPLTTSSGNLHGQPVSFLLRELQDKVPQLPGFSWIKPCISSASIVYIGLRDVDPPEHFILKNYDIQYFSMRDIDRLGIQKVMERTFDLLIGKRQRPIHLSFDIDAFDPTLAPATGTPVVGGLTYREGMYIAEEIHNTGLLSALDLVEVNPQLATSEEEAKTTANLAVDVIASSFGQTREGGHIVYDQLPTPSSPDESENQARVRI
As to the kind of experiment: in vitro enzyme assay to detect the production of urea directly proportional to the activity of Arginase II. Further: in the data most compounds retested in dose-response had high values. In kind it is functional. The settings on record: 33.3 µM.

Assay [6] concerns the target T3, Proteasome subunit beta (Trypanosoma cruzi) (UniProt O96673).
T3 sequence (whole entry): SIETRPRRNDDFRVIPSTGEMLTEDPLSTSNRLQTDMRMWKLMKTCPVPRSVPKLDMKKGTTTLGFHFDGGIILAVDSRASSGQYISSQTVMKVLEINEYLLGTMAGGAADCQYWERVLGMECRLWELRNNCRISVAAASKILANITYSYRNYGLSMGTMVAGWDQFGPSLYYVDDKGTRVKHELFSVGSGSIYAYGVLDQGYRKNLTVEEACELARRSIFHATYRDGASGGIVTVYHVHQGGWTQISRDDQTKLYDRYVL
As to the kind of experiment: Trypanosoma cruzi proteasome chymotrypsin-like activity (TcProtChymo) assay. Further: in the data most compounds retested in dose-response had high values. Format: functional. The settings on record: 9.37 µM.

The species named for another assay is Homo sapiens. Nature of the assay: To identify inhibition of the IFN signalling (Jak-Stat) pathway via expression of an eGFP reporter gene under the control of an IFN-stimulated response element (ISRE) containing MxA promoter. In kind it is functional. The settings on record: 30 µM. In general terms: Reporter assays use an easily measured gene product as a stand-in for the process of interest.

In assay [7] the target is T4, Tyrosyl-tRNA synthetase, putative (Trypanosoma cruzi (strain CL Brener)) (UniProt Q4DSP6).
T4 sequence (whole entry): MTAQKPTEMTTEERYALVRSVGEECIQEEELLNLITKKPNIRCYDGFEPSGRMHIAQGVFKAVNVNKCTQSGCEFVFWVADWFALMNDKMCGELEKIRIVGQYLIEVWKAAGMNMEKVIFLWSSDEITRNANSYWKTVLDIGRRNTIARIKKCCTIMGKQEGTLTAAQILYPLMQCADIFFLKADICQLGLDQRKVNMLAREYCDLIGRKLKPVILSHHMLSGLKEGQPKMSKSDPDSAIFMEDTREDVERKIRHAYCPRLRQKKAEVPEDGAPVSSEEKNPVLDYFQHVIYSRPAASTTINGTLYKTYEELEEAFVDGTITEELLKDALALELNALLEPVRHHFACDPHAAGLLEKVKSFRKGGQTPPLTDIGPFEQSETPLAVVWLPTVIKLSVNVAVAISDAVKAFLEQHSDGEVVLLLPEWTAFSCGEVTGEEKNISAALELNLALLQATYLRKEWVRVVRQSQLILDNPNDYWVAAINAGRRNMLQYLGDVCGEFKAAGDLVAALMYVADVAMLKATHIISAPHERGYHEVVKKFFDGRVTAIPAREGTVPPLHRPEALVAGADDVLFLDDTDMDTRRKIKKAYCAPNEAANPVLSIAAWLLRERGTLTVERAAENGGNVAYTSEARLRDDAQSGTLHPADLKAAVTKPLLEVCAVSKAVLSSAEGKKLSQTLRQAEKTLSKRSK
Nature of the assay: Trypanosoma cruzi tyrosyl tRNA synthetase (TcYRS) _High Tyrosine SOP. Further: in the data most compounds retested in dose-response had high values. Conditions: 30 µM. In kind it is functional.

The target of assay [8] is T4, Tyrosyl-tRNA synthetase, putative (Trypanosoma cruzi (strain CL Brener)). As to the kind of experiment: Trypanosoma cruzi tyrosyl tRNA synthetase (TcYRS) SOP. The settings on record: 30 µM. In kind it is functional.
In assay [9] the target is Chromo domain-containing protein 1 (Saccharomyces cerevisiae (strain ATCC 204508 / S288c) (Baker's yeast)) (UniProt P32657). Nature of the assay: ScCHD-1 Enzyme Inhibition Assay. Further: in the data most compounds retested in dose-response had high values. Format: functional. The settings on record: 30 µM.
Sequence of Chromo domain-containing protein 1 (Saccharomyces cerevisiae (strain ATCC 204508 / S288c) (Baker's yeast)) (P32657 whole entry, the tested form may be a part): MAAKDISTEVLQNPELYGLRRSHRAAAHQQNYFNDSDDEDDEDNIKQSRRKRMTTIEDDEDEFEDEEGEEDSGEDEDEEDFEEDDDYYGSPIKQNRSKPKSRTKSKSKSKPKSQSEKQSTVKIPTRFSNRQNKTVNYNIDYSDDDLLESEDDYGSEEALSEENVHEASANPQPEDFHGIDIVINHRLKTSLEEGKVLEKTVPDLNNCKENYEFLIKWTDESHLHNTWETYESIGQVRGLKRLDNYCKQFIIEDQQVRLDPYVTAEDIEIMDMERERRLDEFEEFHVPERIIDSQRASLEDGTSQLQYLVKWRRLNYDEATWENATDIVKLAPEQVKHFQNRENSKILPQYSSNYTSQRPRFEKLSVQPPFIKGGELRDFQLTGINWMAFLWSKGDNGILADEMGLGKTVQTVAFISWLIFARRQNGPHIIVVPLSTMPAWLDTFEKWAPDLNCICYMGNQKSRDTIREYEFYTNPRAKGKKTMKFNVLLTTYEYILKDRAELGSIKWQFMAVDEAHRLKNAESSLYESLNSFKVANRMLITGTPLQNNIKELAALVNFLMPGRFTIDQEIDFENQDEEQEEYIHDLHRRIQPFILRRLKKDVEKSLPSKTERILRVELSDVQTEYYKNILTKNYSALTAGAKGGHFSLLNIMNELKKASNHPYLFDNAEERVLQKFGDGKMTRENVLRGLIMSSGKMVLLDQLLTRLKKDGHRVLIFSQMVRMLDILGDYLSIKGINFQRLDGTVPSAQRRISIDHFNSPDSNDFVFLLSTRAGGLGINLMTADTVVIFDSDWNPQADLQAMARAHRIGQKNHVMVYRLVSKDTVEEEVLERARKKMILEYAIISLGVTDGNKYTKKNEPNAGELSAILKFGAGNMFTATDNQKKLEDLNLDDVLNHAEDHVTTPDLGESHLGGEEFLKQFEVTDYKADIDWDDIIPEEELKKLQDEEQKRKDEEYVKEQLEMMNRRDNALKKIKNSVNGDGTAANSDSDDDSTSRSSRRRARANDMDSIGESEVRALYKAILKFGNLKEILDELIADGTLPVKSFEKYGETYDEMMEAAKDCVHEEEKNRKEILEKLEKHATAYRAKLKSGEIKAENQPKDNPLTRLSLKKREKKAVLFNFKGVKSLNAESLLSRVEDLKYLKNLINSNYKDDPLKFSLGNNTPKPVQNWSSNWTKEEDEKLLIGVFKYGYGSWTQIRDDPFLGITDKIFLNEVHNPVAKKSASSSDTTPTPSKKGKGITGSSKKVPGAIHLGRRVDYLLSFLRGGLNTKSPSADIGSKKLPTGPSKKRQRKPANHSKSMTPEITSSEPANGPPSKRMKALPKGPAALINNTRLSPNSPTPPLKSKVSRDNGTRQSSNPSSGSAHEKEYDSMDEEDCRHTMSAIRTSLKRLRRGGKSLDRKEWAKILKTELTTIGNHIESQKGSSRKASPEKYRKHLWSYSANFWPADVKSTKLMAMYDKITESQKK

Sequence of Protein translocase subunit SecA (Escherichia coli (strain K12)) (P10408 whole entry): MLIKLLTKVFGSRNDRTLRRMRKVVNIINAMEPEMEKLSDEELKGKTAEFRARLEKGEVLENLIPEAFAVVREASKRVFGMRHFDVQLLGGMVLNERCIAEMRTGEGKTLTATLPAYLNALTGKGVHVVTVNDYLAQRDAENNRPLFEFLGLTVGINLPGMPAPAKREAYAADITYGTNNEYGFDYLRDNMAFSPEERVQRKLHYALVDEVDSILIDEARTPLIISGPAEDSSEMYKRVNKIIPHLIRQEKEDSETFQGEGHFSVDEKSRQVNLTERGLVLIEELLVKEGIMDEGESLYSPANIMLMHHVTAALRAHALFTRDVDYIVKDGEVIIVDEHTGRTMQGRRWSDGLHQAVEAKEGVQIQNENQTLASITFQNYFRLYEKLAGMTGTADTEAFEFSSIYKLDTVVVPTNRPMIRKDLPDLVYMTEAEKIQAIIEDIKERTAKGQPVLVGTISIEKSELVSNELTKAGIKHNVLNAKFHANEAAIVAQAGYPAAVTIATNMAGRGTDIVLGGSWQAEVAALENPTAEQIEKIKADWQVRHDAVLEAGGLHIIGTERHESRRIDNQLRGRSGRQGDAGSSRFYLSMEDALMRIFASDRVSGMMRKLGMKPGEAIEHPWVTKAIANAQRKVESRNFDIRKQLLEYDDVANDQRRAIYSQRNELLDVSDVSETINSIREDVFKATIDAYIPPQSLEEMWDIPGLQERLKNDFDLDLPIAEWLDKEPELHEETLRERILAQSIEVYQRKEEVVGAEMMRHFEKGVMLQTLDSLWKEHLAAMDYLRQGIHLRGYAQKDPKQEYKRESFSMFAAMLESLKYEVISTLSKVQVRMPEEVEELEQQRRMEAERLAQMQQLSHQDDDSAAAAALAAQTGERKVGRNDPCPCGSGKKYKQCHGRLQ
Sequence of Sialic acid-binding Ig-like lectin 9 (Homo sapiens) (Q9Y336 whole entry): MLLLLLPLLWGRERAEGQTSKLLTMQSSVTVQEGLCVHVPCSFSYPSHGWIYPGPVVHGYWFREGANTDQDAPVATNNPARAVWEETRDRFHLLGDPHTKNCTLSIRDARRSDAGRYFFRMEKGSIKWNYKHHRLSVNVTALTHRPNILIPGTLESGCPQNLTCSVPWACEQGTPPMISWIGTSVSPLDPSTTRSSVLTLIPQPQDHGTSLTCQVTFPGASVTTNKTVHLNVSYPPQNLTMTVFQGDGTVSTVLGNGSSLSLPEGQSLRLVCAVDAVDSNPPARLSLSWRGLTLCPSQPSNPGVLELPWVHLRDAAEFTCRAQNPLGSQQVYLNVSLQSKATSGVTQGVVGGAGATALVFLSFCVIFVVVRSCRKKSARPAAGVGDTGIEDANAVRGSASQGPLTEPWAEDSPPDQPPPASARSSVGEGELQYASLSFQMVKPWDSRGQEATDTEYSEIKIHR

With `Cc1nc(C2CCCN(C(=O)c3ccc(OCC4CC4)cc3)C2)no1` (stereo unspecified), the Percent Effect was -11% in assay [1]; 15.8% in assay [2]; -2.79% in [3]; 21.9% in assay [4]; 10.9% in the assay on Trypanosoma cruzi; 3.24% in assay [5]. Moreover, the Percent Effect is 7.19% in assay [6]; 0.288% in the assay listed under Homo sapiens; 5.42% in [7]; 25.9% in assay [8]; -8.85% in assay [9].
In the case of `CC(C)(C)c1nnc(CN2CCN(S(C)(=O)=O)CC2)o1`, the Percent Effect in assay [1] is -2.63%; in [2], 13.5%; in assay [3] it was -2.69%; in assay [4], 19.5%; in the assay on Trypanosoma cruzi it was 3.48%; in assay [5], 1.43%. In addition, the Percent Effect was 12.1% in assay [6]; 5.81% in the assay filed under Homo sapiens; 2.65% in assay [7]; 12.2% in assay [8]; -3.73% in assay [9].
In the case of `Cc1nccn1C1CCCN(C(=O)c2ccc3c(c2)NC(=O)CO3)C1` (stereo unspecified), the Percent Effect was -3.38% in assay [1]; 2.7% in assay [2]; -9.28% in assay [3]; -2.15% in assay [4]; 4.43% in the assay with Trypanosoma cruzi; -1.2% in [5]. The Percent Effect in assay [6] was 14.1%; in the assay filed under Homo sapiens, -3.11%; in assay [7], 6.4%; in assay [8], 16.1%; in [9] it was -9.9%.
`CCC(CC)C(CNC(=O)Nc1cc(C)nn1C)N1CCOCC1` (stereo unspecified): the Percent Effect in assay [1] was -4.23%; in assay [2] it was 17.7%; in assay [3] it was 3.07%; in [4], -7.11%; in the assay with Trypanosoma cruzi it was 9.54%; in assay [5], -5.32%. Also, the Percent Effect is 9.75% in assay [6]; 4.35% in the assay listed under Homo sapiens; 8.37% in assay [7]; 11.4% in [8]; -9.76% in assay [9].
With `COCCN1C[C@H]2[C@@H](C1)N(Cc1ccc(C)o1)CC[C@H]2OC`, the Percent Effect was -2.85% in [1]; -30.1% in assay [2]; -5.66% in [3]; 7.25% in assay [4]; 6.94% with Trypanosoma cruzi; -3.19% in assay [5]. The Percent Effect in [6] is 14.3%; in the assay listed under Homo sapiens it was 0.524%; in assay [7], 8.33%; in [8], 6.17%; in [9] it was -11.5%.
With `O=C1CC(c2ccncc2)C2(CCN(C(=O)c3ccc[nH]3)CC2)N1` (stereo unspecified), the Percent Effect in assay [1] was -2.27%; in assay [2], 18.9%; in [3], -1.68%; in assay [4] it was -16.4%; with Trypanosoma cruzi it was 4.01%; in assay [5], -5.41%. Moreover, the Percent Effect is 8.86% in assay [6]; 14.6% in the assay filed under Homo sapiens; 3.24% in [7]; 15.4% in [8]; -0.00396% in assay [9].
As to `COC(=O)c1cccc(NC(=O)CN2CCN(S(C)(=O)=O)CC2)c1`, the Percent Effect in assay [1] was -1.95%; in assay [2] it was 16.2%; in assay [3], 0.0395%; in assay [4], 18.7%; with Trypanosoma cruzi it was 2.64%; in assay [5], 25.6%. The Percent Effect in [6] was 15.4%; in the assay listed under Homo sapiens, 0.655%; in [7], 4.3%; in assay [8], 16.1%; in assay [9], -4.76%.
`N#CC1(C(=O)N2CCN(Cc3cscn3)CC2)CCCC1`: the Percent Effect in [1] was -4.16%; in [2] it was 10.1%; in assay [3], -7.12%; in assay [4], -4.28%; in the assay on Trypanosoma cruzi, -8.78%; in assay [5], 2.66%. Moreover, the Percent Effect in assay [6] is 3.19%; in the assay filed under Homo sapiens it was 29.4%; in assay [7], 0.493%; in assay [8] it was 1.27%; in [9], -7.41%.
With `CCc1ccc(CN2CCC3(CC2)CNC(=O)CO3)o1`, the Percent Effect is -2.61% in assay [1]; 2.7% in assay [2]; 1.59% in [3]; -0.0986% in assay [4]; 1.76% in the assay on Trypanosoma cruzi; 1.25% in assay [5]. The Percent Effect in [6] is 1.77%; in the assay filed under Homo sapiens, -14.2%; in [7], 2.97%; in [8] it was -3.66%; in [9], -0.389%.
Take `Fc1cccc(-c2nc(CN3CCCCC3Cn3cncn3)co2)c1` (stereo unspecified): the Percent Effect in assay [1] was -2.29%; in assay [2], 7.59%; in [3], 1.61%; in assay [4], 1.08%; with Trypanosoma cruzi, 7.65%; in assay [5] it was 1.52%. The Percent Effect in assay [6] was 1.72%; in the assay filed under Homo sapiens it was -27.5%; in [7], 3.45%; in assay [8] it was 13.9%; in [9] it was -6.86%.
Take `Cc1nc(CCNC(=O)NCc2ccc(N(C)C)nc2)cs1`: the Percent Effect in [1] was -4.75%; in [2], 13.5%; in assay [3], -4.65%; in assay [4], 3.94%; in the assay on Trypanosoma cruzi it was 1.79%; in [5], -0.401%. Also, the Percent Effect in [6] was 12.1%; in the assay filed under Homo sapiens, -114%; in [7] it was 9.36%; in assay [8], 16.1%; in assay [9], -4.66%.
